Screening data as filed in PubChem BioAssay.
In the library only some 5.2% were active in any assay of this set; here they are far more common.
PLK1 PBD inh – qHTS for Inhibitors of PLK1-PDB (polo-like kinase 1 - polo-box domain): Primary Screen | Serine/threonine-protein kinase PLK1 (Homo sapiens), P53350 | Plk1 PBD binding of FITC phosphopeptide, fluorescence polarization | Potency, µM, usual class: inhibitors | hit rate 2.8% among 360,000 | AID 720504, 2013; further: series mostly up to about 57 µM; nearly all actives have a fitted effect of over 65% in size
IDH1 R132H inh – qHTS for Inhibitors of mutant isocitrate dehydrogenase 1 (IDH1): qHTS; Isocitrate dehydrogenase [NADP] cytoplasmic (Homo sapiens), O75874; IDH1-R132H enzyme, NADPH consumption, diaphorase/resazurin fluorescence; Potency, µM (top dose mostly 76.6 µM), hits mostly inhibitors; hit rate 0.093% among 390,000; AID 602179, 2012; further: nearly all actives have a fitted effect of over 65% in size
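IDH1-R132H (0.5 ug/mL) preincubated 30 min with compound, then NADPH (0.016 mM) and alpha-KG (2 mM) added; 80 min at RT, pH 7.5. Remaining NADPH coupled via diaphorase/resazurin to fluorescence (540/590 nm); concentration-response curves normalized to no-enzyme control.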
VDR inh – Inhibitors of the vitamin D receptor (VDR): qHTS; VDR-SRC2-3 peptide fluorescence polarization, 2 h; Potency, µM, most hits filed as inhibitors; hit rate 0.93% among 400,000; AID 504847, 2011
Target sequence (P11473 whole entry, looked up): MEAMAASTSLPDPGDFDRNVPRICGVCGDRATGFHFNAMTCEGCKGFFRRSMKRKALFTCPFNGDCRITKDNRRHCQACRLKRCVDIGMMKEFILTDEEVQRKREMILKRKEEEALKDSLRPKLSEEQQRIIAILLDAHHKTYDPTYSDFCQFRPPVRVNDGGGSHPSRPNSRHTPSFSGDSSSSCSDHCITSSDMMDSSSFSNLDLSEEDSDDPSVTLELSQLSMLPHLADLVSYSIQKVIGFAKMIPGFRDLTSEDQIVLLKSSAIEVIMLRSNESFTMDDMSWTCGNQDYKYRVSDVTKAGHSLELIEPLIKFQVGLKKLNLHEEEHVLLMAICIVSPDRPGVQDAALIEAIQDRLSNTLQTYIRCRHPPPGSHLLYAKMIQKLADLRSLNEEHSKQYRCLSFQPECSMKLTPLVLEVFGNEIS
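Signal is fluorescence polarization, reporting how far test compounds block the interaction of VDR with the SRC2-3 coregulator peptide after a 2 h room-temperature incubation.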
Sfp inh – qHTS Assay for Inhibitors of Bacillus subtilis Sfp phosphopantetheinyl transferase (PPTase) | 4'-phosphopantetheinyl transferase ffp (Bacillus subtilis), Q9F4F7 | Biochemical Sfp PPTase activity, qHTS | Potency, µM, most hits filed as inhibitors | hit rate 3.5% among 310,000;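 further: the enzyme is Sfp with the accession as filed and its product quenches rhodamine fluorescence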
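After 15 min at room temperature with compound, 15 nM Sfp received 5 uM rhodamine-CoA plus 12.5 uM BHQ-2-ybbR (50 mM Hepes pH 7.6, 10 mM MgCl2). Rate came from the fluorescence difference over 30 min, ex 525/em 598 nm.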
TrxR1 substrate – qHTS Assay for Substrates of Mammalian Selenoprotein Thioredoxin Reductase 1 (TrxR1): qHTS. Thioredoxin reductase 1, cytoplasmic (Rattus norvegicus), O89049. purified TrxR1 substrate turnover, NADPH consumption readout. Potency, µM (doses to about 114 µM). hit rate 0.01% among 390,000; further: nearly all actives have a fitted effect of over 50% in size
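Rat TrxR1, dispensed at 90 nM, was prereduced with 400 uM NADPH (final) for 5 min at ~22 deg C, then incubated with compound 15 min before 400 uM selenite. A first-read NADPH fluorescence drop versus no-compound background flagged substrates.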
rTrxR1 inhibitor – qHTS Assay for Inhibitors of Mammalian Selenoprotein Thioredoxin Reductase 1 (TrxR1): qHTS; Thioredoxin reductase 1, cytoplasmic (Rattus norvegicus), O89049; Potency, µM (series often up to 114 µM), hits mostly inhibitors; recombinant rTrxR1, NADPH fluorescence consumption, selenite substrate; AID 588453, 2011; hit rate 1% among 390,000; further: nearly all actives have a fitted effect of over 65% in size
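Rat TrxR1 (90 nM in the dispensed reagent) was pre-reduced with 400 uM NADPH for 5 min at room temperature, then incubated with compound for 15 min. After 400 uM selenite was added, NADPH fluorescence (Ex 340/Em 450 nm) was followed for 8 min.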
A number is an active result; – = inactive; ? = inconclusive; · = no result given. The call rests on the fitted dose curve; in most records, active means well fitted curve in the direction sought with a large enough effect; inconclusive means small, poorly fitted or top-dose-only effect, or another doubt; inactive means no such curve, though single readings can be large; an effect the other way counts as inactive or inconclusive.

SMILES	PLK1 PBD inh	IDH1 R132H inh	VDR inh	Sfp inh	TrxR1 substrate	rTrxR1 inhibitor
O=C(c1cncc(Br)c1)N1CCN(S(=O)(=O)c2ccccc2C(F)(F)F)CC1	21.2µM	–	?	–	–	–
Cn1cnc([N+](=O)[O-])c1S(=O)(=O)c1ccc(Cl)cc1	?	–	50µM	–	–	0.32µM
Cc1ccc(-c2ccc(CCC(=O)O)n2-c2ccc(C(=O)O)cc2)cc1	–	–	?	56µM	–	?
COc1ccc(-n2nnnc2C2CCN(S(=O)(=O)c3cccc(C(F)(F)F)c3)CC2)cc1	·	–	–	·	–	–
CS(=O)c1ccccc1O (stereo not drawn)	–	–	–	–	–	–
OCCNc1nc(-c2ccccc2)c2cc(Br)ccc2n1	–	–	–	–	–	–
Cn1cccc1/C=N/NC(=O)c1ccccn1	23.8µM	–	?	79.4µM	–	–
O=S(=O)(c1ccc(=S)[nH]c1)N1CCN(Cc2ccccc2)CC1	?	–	79.4µM	·	–	–
CN(C)CCOC(=O)c1ccc2[nH]c3c(c2c1)CSCC3	29.9µM	–	–	–	–	–
Cc1ccc(C(C2=C(O)CC(C)(C)CC2=O)C2C(=O)CC(C)(C)CC2=O)o1 (stereo not drawn)	6µM	–	50µM	–	–	?
CC(C)(C)C(=O)O/N=C1/C(=O)N(c2ccccc2)c2ccccc21	–	–	–	–	–	–
COc1ccc(NC(=O)C2=CN3CCS(=O)(=O)N=C3C=C2)c(OC)c1	–	–	–	·	–	–
Cc1ccc(N2C(=O)C3C4C=CC(CNC(=S)Nc5cccc(Cl)c5)(O4)C3C2=O)cc1 (stereo not drawn)	–	–	?	35.5µM	–	7.94µM
Cc1ccc(NC(=O)CSc2nnnn2C2CC2)cc1S(=O)(=O)N1CCOCC1	–	–	–	·	–	–
O=C(COc1ccc(F)cc1)Nc1ccccc1C(=O)OCc1cc(=O)n2ccsc2n1	·	–	–	·	–	–
CCCCCCC(=O)N(O)C1CC(=O)N(c2ccc(Br)cc2)C1=O (stereo not drawn)	?	–	?	22µM	–	22µM
Cc1cc(NC(=O)COc2ccc3c(C)c(C)c(=O)oc3c2)no1	–	–	·	·	·	·
